# Measurements: PubChem BioAssay (NCI)
# Compounds without any hit were thinned out: in the full panel of roughly 79,000, 15% have a hit. Values without a mark were called inactive. The source made the active and inactive calls. No stated cut-off is given here; in the data, active means growth inhibition above about 70%; inactive means the rest.
# Columns and labels:
# [1] = NCI Yeast Anticancer Drug Screen. Data for the rad52 strain (AID 147);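 further: 0% = growth of vehicle-treated control cultures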; conditions: S. cerevisiae rad52 mutant growth inhibition, hits give high values
# Summary of the method: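 Growth of repair-deficient yeast cells was compared between compound-treated and vehicle-treated cultures to give percent inhibition.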
# [2] = NCI Yeast Anticancer Drug Screen. Data for the wt1 strain (AID 149);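 further: 0% = growth of vehicle-treated wt1 cultures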; conditions: S. cerevisiae wt1 strain (SPY 50644) growth inhibition, hits give high values
# Summary of the method: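 Measured: growth of wt1 yeast under compound versus vehicle treatment, reported as inhibition.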
# [3] = NCI Yeast Anticancer Drug Screen. Data for the rad50EPP+ strain (AID 151);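 further: 0% = growth of vehicle-treated control cultures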; conditions: S. cerevisiae rad50 mutant strain, hits give high values
# Summary of the method: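 Measured: growth inhibition of rad50EPP+ yeast. Reference: vehicle-treated controls. Screen uses strains with defined genetic alterations in DNA damage repair or cell cycle control.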
# [4] = NCI Yeast Anticancer Drug Screen. Data for the mgt1 strain (AID 153); conditions: S. cerevisiae mgt1 mutant growth inhibition, hits give high values
# Summary of the method: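 Compounds were applied to mgt1 mutant yeast, and growth was then compared against vehicle-treated control cultures to give percent inhibition.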
# [5] = NCI Yeast Anticancer Drug Screen. Data for the rad50 strain (AID 155);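 further: 0% = growth of vehicle-only cultures of the same strain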; conditions: S. cerevisiae rad50 strain growth inhibition, hits give high values
# Summary of the method: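 Growth of the mutant yeast was measured after compound exposure and referenced to vehicle-treated cultures.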
# [6] = NCI Yeast Anticancer Drug Screen. Data for the mec2-1 strain (AID 157); conditions: S. cerevisiae mec2-1 strain, hits give high values
# Summary of the method: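 Compounds were applied to mec2-1 yeast cells. Their growth was then compared with that of vehicle-treated cultures to give growth inhibition.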
# [7] = NCI Yeast Anticancer Drug Screen. Data for the rad14 strain (AID 159);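 further: 0% = growth of vehicle-treated control cultures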; conditions: S. cerevisiae rad14 strain growth inhibition, hits give high values
# Summary of the method: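 Here, inhibition of yeast growth was measured after compound exposure, using a strain with a genetic defect in DNA damage repair and vehicle-treated cultures as the reference.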
# [8] = NCI Yeast Anticancer Drug Screen. Data for the sgs1 mgt1 strain (AID 161);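 further: 0% = growth of cultures given vehicle only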; conditions: S. cerevisiae sgs1 mgt1 strain, hits give high values
# Summary of the method: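 Compounds are added to genetically altered yeast, and growth is compared with cultures given vehicle alone to give percent inhibition.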
# [9] = NCI Yeast Anticancer Drug Screen. Data for the CLN2oe strain (AID 163);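 further: 0% = growth of vehicle-only control cultures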; conditions: S. cerevisiae CLN2oe strain, hits give high values
# Summary of the method: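 Cells of an engineered yeast line with disturbed cell-cycle regulation are treated with compound. Inhibition of growth is then calculated relative to the vehicle-treated reference.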
# [10] = NCI Yeast Anticancer Drug Screen. Data for the bub3 strain (AID 167); conditions: S. cerevisiae bub3 mutant strain, hits give high values
# Summary of the method: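 Whole-cell yeast assay. The mutant strain was incubated with compounds, and growth inhibition was determined by comparison with vehicle-treated cells.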
# [11] = NCI Yeast Anticancer Drug Screen. Data for the wt2 strain (AID 169);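 further: 0% = growth of vehicle-treated yeast cultures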; conditions: S. cerevisiae wt2 strain growth inhibition, hits give high values
# Summary of the method: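 Growth of compound-treated yeast is measured and expressed as inhibition relative to vehicle-only controls.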
# [12] = NCI Yeast Anticancer Drug Screen. Data for the mlh1 strain (AID 171);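 further: 0% = growth of vehicle-treated control cultures of the same strain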; conditions: S. cerevisiae mlh1 strain growth inhibition, hits give high values
# Summary of the method: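 Test agents were incubated with yeast bearing a defined DNA damage repair or cell cycle control alteration; values are growth inhibition normalised to vehicle-treated cultures.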
# [13] = NCI Yeast Anticancer Drug Screen. Data for the sgs1 strain (AID 173);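 further: 0% = growth of vehicle-only control cultures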; conditions: S. cerevisiae sgs1 mutant, hits give high values
# Summary of the method: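 Strain with an altered DNA repair or cell cycle pathway exposed to compound. Growth then measured. Value = inhibition versus vehicle control.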
# [14] = NCI Yeast Anticancer Drug Screen. Data for the mlh1 rad18 strain (AID 175); conditions: S. cerevisiae mlh1 rad18 strain growth inhibition, hits give high values
# Summary of the method: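 A repair-deficient yeast strain is exposed to test compound, and growth is scored relative to vehicle-treated controls.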
# [15] = NCI Yeast Anticancer Drug Screen. Data for the rad18 strain (AID 177); conditions: S. cerevisiae rad18 mutant growth inhibition, hits give high values
# Summary of the method: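 DNA-repair-defective yeast; compound treatment; growth inhibition scored against vehicle.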
# [16] = at 5.0 µM (retest, dose inferred, filed as 0.5)
# [17] = at 50.0 µM (retest, dose inferred, filed as 5.0)
structure (smiles),measurement,setting,value
COc1ccc(-c2cn(-c3ccc(I)cc3)c3ncnc(N)c23)cc1,growth inhibition,[1]; at 1.2 µM,-2%
same,growth inhibition,[1]; at 3.7 µM,-5%
same,growth inhibition,[1]; at 11.0 µM,-9%
same,growth inhibition,[1]; at 33.0 µM,-7%
same,growth inhibition,[1]; at 100.0 µM,-8%
same,growth inhibition,[2]; at 1.2 µM,-4%
same,growth inhibition,[2]; at 3.7 µM,-4%
same,growth inhibition,[2]; at 11.0 µM,-10%
same,growth inhibition,[2]; at 33.0 µM,-11%
same,growth inhibition,[2]; at 100.0 µM,-2%
same,growth inhibition,[3]; at 1.2 µM,-2%
same,growth inhibition,[3]; at 3.7 µM,1%
same,growth inhibition,[3]; at 11.0 µM,6%
same,growth inhibition,[3]; at 33.0 µM,8%
same,growth inhibition,[3]; at 100.0 µM,6%
same,growth inhibition,[4]; at 1.2 µM,-6%
same,growth inhibition,[4]; at 3.7 µM,-8%
same,growth inhibition,[4]; at 11.0 µM,-11%
same,growth inhibition,[4]; at 33.0 µM,2%
same,growth inhibition,[4]; at 100.0 µM,17%
same,growth inhibition,[5]; at 1.2 µM,-2%
same,growth inhibition,[5]; at 3.7 µM,-2%
same,growth inhibition,[5]; [16],4%
same,growth inhibition,[5]; at 11.0 µM,-2%
same,growth inhibition,[5]; at 33.0 µM,1%
same,growth inhibition,[5]; [17],69%
same,growth inhibition,[5]; at 50.0 µM,14.8%
same,growth inhibition,[5]; at 100.0 µM,-10%
same,growth inhibition,[6]; at 1.2 µM,-4%
same,growth inhibition,[6]; at 3.7 µM,-4%
same,growth inhibition,[6]; [16],-6%
same,growth inhibition,[6]; at 11.0 µM,-5%
same,growth inhibition,[6]; at 33.0 µM,0%
same,growth inhibition,[6]; [17],78% (active)
same,growth inhibition,[6]; at 50.0 µM,1.7%
same,growth inhibition,[6]; at 100.0 µM,1%
same,growth inhibition,[7]; at 1.2 µM,-5%
same,growth inhibition,[7]; at 3.7 µM,-8%
same,growth inhibition,[7]; at 11.0 µM,-12%
same,growth inhibition,[7]; at 33.0 µM,-8%
same,growth inhibition,[7]; at 100.0 µM,-1%
same,growth inhibition,[8]; [16],39%
same,growth inhibition,[8]; [17],82% (active)
same,growth inhibition,[8]; at 50.0 µM,-11.2%
same,growth inhibition,[9]; at 1.2 µM,-7%
same,growth inhibition,[9]; at 3.7 µM,-8%
same,growth inhibition,[9]; at 11.0 µM,-2%
same,growth inhibition,[9]; at 33.0 µM,9%
same,growth inhibition,[9]; at 100.0 µM,4%
same,growth inhibition,[10]; at 1.2 µM,-2%
same,growth inhibition,[10]; at 3.7 µM,-2%
same,growth inhibition,[10]; [16],12%
same,growth inhibition,[10]; at 11.0 µM,-3%
same,growth inhibition,[10]; at 33.0 µM,0%
same,growth inhibition,[10]; [17],72% (active)
same,growth inhibition,[10]; at 50.0 µM,13.2%
same,growth inhibition,[10]; at 100.0 µM,0%
same,growth inhibition,[11]; at 1.2 µM,-4%
same,growth inhibition,[11]; at 3.7 µM,-8%
same,growth inhibition,[11]; at 11.0 µM,-10%
same,growth inhibition,[11]; at 33.0 µM,-8%
same,growth inhibition,[11]; at 100.0 µM,-8%
same,growth inhibition,[12]; at 1.2 µM,-2%
same,growth inhibition,[12]; at 3.7 µM,-5%
same,growth inhibition,[12]; at 11.0 µM,-5%
same,growth inhibition,[12]; at 33.0 µM,10%
same,growth inhibition,[12]; at 100.0 µM,9%
same,growth inhibition,[13]; at 1.2 µM,-4%
same,growth inhibition,[13]; at 3.7 µM,-5%
same,growth inhibition,[13]; at 11.0 µM,-3%
same,growth inhibition,[13]; at 33.0 µM,26%
same,growth inhibition,[13]; at 100.0 µM,29%
same,growth inhibition,[14]; [16],4%
same,growth inhibition,[14]; [17],-17%
same,growth inhibition,[14]; at 50.0 µM,14.2%
same,growth inhibition,[15]; at 1.2 µM,-5%
same,growth inhibition,[15]; at 3.7 µM,-9%
same,growth inhibition,[15]; at 11.0 µM,-10%
same,growth inhibition,[15]; at 33.0 µM,-4%
same,growth inhibition,[15]; at 100.0 µM,0%
